# Assay results as given in PubChem BioAssay AID834 (PCMD, 2007).
# Among all 85,000 compounds or so, about 120 (0.14%) were called active. Only a selection was taken, and actives are over-represented in it overall. Values without a mark were called inactive.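 Rule for the calls: active = inhibition above 20%; inactive = inhibition below 20%.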
# Test: clotrimazole potentiators killing Candida biofilms, primary screen, with clotrimazole, Alamar Blue (AID 834);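 note: preformed 24 hr biofilms exposed to compound for 48 hr; 0% = biofilm without compound and 100% = blank killed by clotrimazole plus chlorhexidine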
# Details: C. albicans biofilm + clotrimazole, at 6 µM, active compounds read high
row,Structure (SMILES),inhibition
1,C=CCn1c(-c2ccc3[nH]c(C)c(C)c3c2)n[nH]c1=S,0.31%
2,COc1ccccc1-c1nc(C#N)c(N2CCC(C(N)=O)CC2)o1,7.17%
3,CCC(C)NC(=O)c1cc(Cl)ccc1OC (centres undefined),3.81%
4,O=C(CN1CCOCC1)Nc1ccccc1,2.89%
5,Cc1ccc(S(=O)(=O)NCC(C)NS(C)(=O)=O)cc1 (centres undefined),3.23%
6,CCc1c(O)cc2n(c1=O)-c1ccccc1C2(C)C,5.21%
7,CCN1C(=O)/C(=C2/Sc3ccc(OC)cc3N2C)SC1=Nc1ccc(C)cc1,-3.03%
8,O=c1[nH][nH]c(C(F)(F)F)c1C=NCc1ccccc1Cl,-3.59%
9,CCc1ccc(NC(=O)CN2C(=O)CSC2=O)cc1,5.49%
10,Cc1cccc(N2CCN(C(=O)c3cnn4c(C(F)F)cc(-c5ccccc5)nc34)CC2)c1C,7.54%
11,COc1ccc(OC)c(-n2nnnc2SCC(=O)Nc2cc(C)ccc2OC)c1,4%
12,CCOC(=O)c1cnc(SCc2nc(N)nc(Nc3ccc(OC)cc3)n2)nc1N,1.79%
13,COc1ccc(CNCCCO)cc1OC,5.75%
14,O=C(CCCn1c(SCC(=O)c2ccccc2)nc2ccccc2c1=O)NCC1CCCO1 (centres undefined),0.02%
15,Cc1ccc(CN(N=Nc2nonc2N)c2nonc2N)c(C)c1,1.82%
16,CCC(C)NC(=O)CCCc1ccccc1 (centres undefined),5.94%
17,O=C(c1ccccc1Oc1ccccc1)N1CCN(c2ccc(F)cc2)CC1,6.89%
18,CCCCOc1ccc(N(CC(=O)NCC2CCCO2)C(=O)CCC(=O)Nc2cc(C)ccn2)cc1 (centres undefined),5.21%
19,CCOC(=O)c1c(NC(C)=O)sc2c(O)c(Br)ccc12,7.32%
20,CCOC(=O)CSc1nc2ccc(C)cc2[nH]1,4.49%
21,O=C(Nc1cccc(NC(=O)c2ccco2)c1)c1cnccn1,4.07%
22,COCCNC(=O)COc1ccccc1C,4.87%

row,Structure (SMILES),inhibition
1,COC(=O)c1sccc1-n1cccc1C(=O)C(=O)N1CCCCC1,6.37%
2,CCOC(=O)C1CSC(CC(=O)Nc2ccc(OCC)cc2)C(=O)N1 (centres undefined),3.56%
3,CC(C)OC(=O)CN1C(=O)C(=O)c2ccccc21,-1.96%
4,FC(F)(F)c1cc(-c2ccco2)nc(NCc2ccc(Cl)cc2)n1,-7.36%
5,CC(c1ccco1)N(C(=O)COc1ccccc1[N+](=O)[O-])c1ccccn1 (centres undefined),7.57%
6,COc1ccc(NC(=O)C2C3C=CC(C3)C2C(=O)NCc2ccccn2)c(OC)c1 (centres undefined),3.96%
7,COc1ccc(Nc2cc(=O)oc3ccccc23)cc1,5.52%
8,CCNc1nc(NC(C)C)nc(OCCOC(=O)c2ccccc2)n1,2.57%
9,O=C(Cc1ccccc1)Nc1c(C(=O)N2CCCCCC2)cnn1-c1ccccc1,-2.24%
10,CCOc1ccccc1C(=O)NC1CC2CCCC(C1)N2Cc1ccccc1 (centres undefined),1.7%
11,Cc1noc(COc2ccccc2OCc2onc(C)c2Cl)c1Cl,-3.84%
12,CCN(CC)C(=O)CSc1nnc(C2CCCCC2)o1,2.47%
13,Cc1[nH]n(-c2ccc(Cl)cc2)c(=O)c1/C=N/n1c(C)nc2ccccc2c1=O,7.46%
14,Cc1cccc(NC(=O)C2CC(=O)OC23CCCC3)c1 (centres undefined),-0.65%
15,COc1ccc(C2C(C#N)=C(/N=C/N3CCOCC3)OC3=C2C(=O)CC(C)(C)C3)cc1OC (centres undefined),13.5%
16,COc1ccc(CCN2C(=O)C3CC=C(C)CC3C2=O)cc1OC (centres undefined),1.85%
17,CC1CCCN(C(C(=O)Nc2ccc(C(C)C)cc2)c2ccc3c(c2)OCO3)C1 (centres undefined),6.31%
18,O=C(NCc1ccccn1)c1cc(-c2ccccc2Cl)on1,-4.95%
19,CCN(c1ccccc1)S(=O)(=O)c1ccc(C(=O)Nc2nccs2)cc1,2.15%
20,CCn1nnnc1SCC(=O)c1ccc(C)cc1C,-2.31%
21,CCOc1cc(NC(=O)c2cnccn2)c(OCC)cc1NC(=O)c1ccc(C)cc1,10.1%
22,CC(C)(C)NC(=O)Cn1c(SCC(=O)Nc2nccs2)nc2ccccc21,-3.28%

row,Structure (SMILES),inhibition
1,S=C1NC(c2ccccc2)=NCN1c1ccc(Br)cc1,5.98%
2,Cc1ccc(C(c2nnnn2CS(=O)(=O)c2ccc(C)cc2)N2CCC(C(N)=O)CC2)cc1 (centres undefined),-1.5%
3,CCn1c2ccccc2c2cc(NC(=S)N3CCOCC3)ccc21,5.56%
4,Oc1ccc(-c2onc3ccc(Cl)cc23)cc1,3.22%
5,CCn1nccc1C(=O)Nc1ccc(Cl)c(Cl)c1,6.51%
6,O=P(O)(CP(=O)(c1ccccc1)c1ccccc1)c1ccccc1O,7.77%
7,COc1ccc(C2=NOC3(CC(=O)N(c4ccc(Cl)cc4)C3=O)C2)c(OC)c1 (centres undefined),8.25%
8,Cc1csc(OCC(=O)Nc2ccc(C)c(C)c2)n1,4.83%
9,c1ccc(-n2nc3ccccc3n2)cc1,9.8%
10,Cc1cccc2nc(CSc3nc4[nH]ncc4c(=O)n3-c3cccc(Cl)c3)cc(=O)n12,-2.14%
11,CCn1c(=O)c(=O)n(CC)c2cc(S(=O)(=O)N3CCc4ccccc43)ccc21,1.66%
12,COc1ccc(S(=O)(=O)NCc2ccc(C(=O)N(C)Cc3ccco3)cc2)cc1,4.38%
13,CCOc1ccc(S(=O)(=O)NCCSc2ccccc2)cc1,-7.35%
14,N#CC1=C(SCc2ccc(C#N)cc2)N=C(N)C(c2nc(-c3ccccc3)cs2)C12CCCCC2 (centres undefined),-2.54%
15,CC(C)(C)n1nnnc1C(c1ccc(Cl)cc1)N1CCSCC1 (centres undefined),6.98%
16,Cc1cccc(CCNS(=O)(=O)c2ccc(S(=O)(=O)NC3CCCC3)cc2)c1,-0.29%
17,CCCOc1cc(C)c(S(=O)(=O)n2nnc3ccccc32)cc1C,2.8%
18,CC(C)(CNC(=O)c1cc(=O)[nH]c2ccccc12)N1CCOCC1,6.02%
19,CC1CCc2c(nc3ncnn3c2Nc2ccc(OC(F)(F)F)cc2)C1 (centres undefined),2.5%
20,CCS(=O)(=O)NCCc1ccc(OC)c(OC)c1,-1.71%
21,CC(C)(C)c1nc2ccccc2c(=O)n1N1C(=O)c2ccccc2C1=O,1.87%
22,CCCCNC(=O)C1(c2ccc(OC)cc2)CCOCC1,3.55%

row,Structure (SMILES),inhibition
1,CC(C)NC(=O)CSc1nnc(COc2ccccc2Cl)o1,5.07%
2,CC(C)N1C(=S)SC(C)(C)C1n1oc(=O)n(-c2ccc(Cl)c(Cl)c2)c1=O (centres undefined),8.09%
3,C=C(C)CNC(=S)/N=c1\scc(C)n1CC,1.12%
4,Cc1ccc(CCN2CC(C(=O)O)CC2=O)cc1 (centres undefined),2.77%
5,O=C(NCCSCc1ccccc1)c1ccc(Cl)c(S(=O)(=O)N2CCOCC2)c1,9.31%
6,CCOC(=O)c1sc(NC(=O)CSc2nc(C)cc(C(F)(F)F)n2)c(C#N)c1C,4.2%
7,Cc1ccc(OC(=O)c2ccccc2C(=O)OCC(F)(F)C(F)F)cc1,-0.38%
8,CCC(C)NC(=O)c1ccccc1NC(=O)c1ccccc1N(C)S(C)(=O)=O (centres undefined),-0.05%
9,CCCCNS(=O)(=O)c1ccc(S(=O)(=O)n2cnc3ccccc32)cc1,0.82%
10,CCOC(=O)c1cnc(SCC(=O)Nc2ccccc2C(=O)OC)nc1N,4.94%
11,CC(C)Oc1ccc(C(=O)NC(C)(C)CO)cc1,0.21%
12,O=C1C(Cl)=C(N2CCOCC2)C(=O)N1c1ccccc1,3.34%
13,Cc1ccc(-c2cc(C(=O)NCC3CCCO3)c3ccccc3n2)o1 (centres undefined),5.01%
14,O=C(NCc1ccccc1)[C@@H]1CSC2c3ccccc3C(=O)N21 (some centres undefined),-0.55%
15,O=C(COC(=O)c1n[nH]c2ccccc12)NCc1ccccc1,1.24%
16,COC(=O)c1ccc(Sc2ccc(F)cc2)c(N)c1,2.2%
17,Clc1cccc(N=C2NN=C(c3ccc4c(c3)OCCO4)CS2)c1,1.81%
18,CC(C)(C)c1ccc(OC2=CS(=O)(=O)c3ccccc32)cc1,1.17%
19,Cc1cc(C(=O)OC(C)C(=O)Nc2cccc(S(=O)(=O)N3CCOCC3)c2)c(C)o1 (centres undefined),0.93%
20,CCOc1ccc(NC(=O)N(CC(C)C)CC(C)C)cc1,-5.95%
21,O=C(NCCCn1ccnc1)Nc1ccc(Cl)cc1Cl,8.78%
22,CCOc1cccc(C(=O)Nc2nnc(-c3cccs3)s2)c1,5.64%

row,Structure (SMILES),inhibition
1,O=C(CSc1nnc(-c2cccs2)n1Cc1ccccc1)N1CCc2ccccc2C1,6.37%
2,C=C(Cl)COC(=O)C1C2C=CC(C2)C1C(=O)O (centres undefined),6.89%
3,NC1=NC(=O)C2(COC(c3ccccc3Cl)OC2)S1 (centres undefined),14.2%
4,COc1c(F)c(F)c(C(=O)O)c(Nc2ccccc2C)c1F,0.13%
5,Cc1ccc(S(=O)(=O)N(c2cccc(C)c2)C2CCS(=O)(=O)C2)cc1 (centres undefined),11.2%
6,COc1ccc(NC(=O)Cn2c(=O)n(Cc3ccco3)c(=O)c3ccccc32)cc1,7.9%
7,Cc1ccc(NC(=O)N2CCC(c3nc4c(nnn4Cc4c(F)cccc4Cl)c(=O)[nH]3)CC2)cc1,5.75%
8,CCn1c(CC(=O)Nc2ccc(C)cc2)nnc1SCC(=O)Nc1nc(C)cs1,5.16%
9,Cc1ccc(Cc2c(C)nc3nc(SCC(=O)NCCN4CCOCC4)nn3c2C)cc1,-3.03%
10,Cc1ccc(N(Cc2ccc(C(=O)Nc3ccccc3C(=O)NCc3ccco3)cc2)S(C)(=O)=O)cc1C,0.88%
11,Cc1cccn2c(=O)c(/C=C(\C#N)S(=O)(=O)c3ccc(Cl)cc3)c(N3CCC(C(N)=O)CC3)nc12,45.2% (active)
12,Cc1nn(Cc2ccccc2)c2c1C(c1ccccc1)C(C#N)=C(N)O2 (centres undefined),4.23%
13,COC(=O)[C@@H](NC(=O)Nc1cc(Cl)ccc1C)C(C)C,10.7%
14,CN(C)S(=O)(=O)c1ccc(N2CCCC2)c(C(=O)NCc2ccccc2)c1,-0.61%
15,O=C(c1cccc(F)c1)N1CCC(O)(c2cccnc2)CC1,8.81%
16,CCCCNC(=O)C1CCCNC1=O (centres undefined),1.47%
17,COC(=O)c1sc(=S)n(-c2ccc(Cl)cc2)c1C,5.98%
18,COc1ccc(CN(CC(=O)NC2CCCC2)C(=O)CCC(=O)Nc2cc(C)on2)cc1,-2.23%
19,O=C(Nc1ccccc1-c1nnn(CC(=O)N2CCCc3ccccc32)n1)c1cccc(Cl)c1,-4.65%
20,COC(=O)c1ccccc1NC(=O)CN(Cc1ccc(Cl)cc1)S(C)(=O)=O,9.25%
21,Cc1ccc(CNC(=O)COc2ccc(S(=O)(=O)NC(C)C)cc2)cc1,4.65%
